# High-throughput results as filed in PubChem BioAssay.
# An excerpt weighted towards active compounds, which were near 2.5% of everything screened.
# D2 ag-1 = HTS Assay for Allosteric Agonists of the Human D2 Dopamine Receptor: Primary Screen for Agonists | 0.53% of 340,000 active | HEK293 T-REx D2 cells, calcium flux agonist mode | D(2) dopamine receptor (Homo sapiens), P14416 | AID 485358, 2010 | activation, % at 2 µM;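 active = activation over 3 SD above normal in the single-dose calcium agonist read, cut at about 30% in these data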; also: 0% is about no effect
# Target sequence (P14416 whole entry, looked up): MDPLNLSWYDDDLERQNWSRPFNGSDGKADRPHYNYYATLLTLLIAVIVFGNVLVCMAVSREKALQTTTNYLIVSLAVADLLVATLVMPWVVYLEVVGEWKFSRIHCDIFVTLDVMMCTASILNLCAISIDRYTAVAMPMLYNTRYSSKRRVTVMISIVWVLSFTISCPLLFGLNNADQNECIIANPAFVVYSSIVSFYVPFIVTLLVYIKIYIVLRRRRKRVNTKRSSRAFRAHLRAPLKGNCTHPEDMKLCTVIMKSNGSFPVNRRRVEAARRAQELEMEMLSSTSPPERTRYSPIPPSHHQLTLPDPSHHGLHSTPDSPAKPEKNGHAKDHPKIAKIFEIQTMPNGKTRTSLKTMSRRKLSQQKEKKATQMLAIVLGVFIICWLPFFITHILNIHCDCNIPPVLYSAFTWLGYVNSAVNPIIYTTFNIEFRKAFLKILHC
#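 Tetracycline-induced HEK293 Trex cells with D2 receptor force-coupled to calcium signaling, plated overnight at 30 C and loaded with no-wash calcium dye. Calcium flux read kinetically for 180 s after compound addition; responses flag agonists.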
# Anesthetic bind = qHTS Assay for Identification of Novel General Anesthetics; Ferritin light chain (Equus caballus), P02791; apoferritin/1-aminoanthracene competitive binding, fluorescence; Potency, µM (top dose mostly 77.5 µM), for the others: at the highest dose activity change, negative = displacement, most hits filed as inhibitors; 0.074% of 350,000 active; also: potency is read from the fitted curve at half-maximal effect; % is scaled to controls: 0 for no effect and ±100 for the full control effect; nearly all actives have a fitted effect of over 20% in size
#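 Read-out: endpoint 1-AMA fluorescence, excitation 380 nm and emission 535 nm, after compounds sit 10 min at room temperature with 10 uM horse-spleen apoferritin in 50% saturated 1-AMA/PBS. Values come from four-parameter Hill fits.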
# D2 ag-2 = Beta-Arrestin HTS for Positive Allosteric Modulators of the Human D2 Dopamine Receptor: Agonists; D(2) dopamine receptor (Homo sapiens), P14416; DiscoveRx PathHunter D2 beta-arrestin, luminescence, 90 min; 100% = 57 uM dopamine signal; activation, % (test concentration not listed); 0.084% of 360,000 active; in the data active = activation above about 40%; inconclusive = between about 15% and that limit
#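 Agonist mode: compounds alone added to overnight-plated D2 PathHunter cells for 90 min at 37 C, with 57 uM final dopamine (EC100) defining full response. Beta-arrestin recruitment detected by chemiluminescent reagent, read after 1 h at ambient temperature.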
# D2 antag = HTS Assay for Allosteric Antagonists of the Human D2 Dopamine Receptor: Primary Screen for Antagonists. 2% of 340,000 active. AID 485344, 2010. inhibition, % at 10 µM. HEK293 TREx D2 cells, calcium flux, dopamine EC80; in the data active = inhibition above about 30%; inactive = below that, where a call was filed; also: 0% is about no effect
#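 Overnight-induced (tetracycline, 30 C) HEK293 T-REx cells carrying force-coupled D2 receive a no-wash calcium dye, then compound, then EC80 dopamine at 180 s; signals are read kinetically throughout.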
# D2 PAM-1 = Beta-Arrestin HTS for Positive Allosteric Modulators of the Human D2 Dopamine Receptor: Potentiators; AID 624464, 2012; potentiation, % (test concentration not listed); D(2) dopamine receptor (Homo sapiens), P14416; 0.23% of 360,000 active; DiscoveRx D2 beta-arrestin cells, luminescence, 90 min; 100% = 57 uM dopamine signal; in the data active = potentiation above about 50%; inconclusive = mostly about 30% to 49%
#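 PathHunter D2 cells, attached overnight at 37 deg C, received compound in DMSO plus dopamine at EC20 (50 nM final) for 90 min at 37 deg C. Beta-arrestin recruitment was read as luminescence after 1 h with detection reagent at ambient temperature.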
# D2 PAM-2 = HTS Assay for Positive Allosteric Modulators of the Human D2 Dopamine Receptor: Primary Screen for Potentiators; HEK293 T-REx D2, calcium flux, EC20 dopamine potentiation; D(2) dopamine receptor (Homo sapiens), P14416; potentiation, % at 10 µM; 0.34% of 340,000 active;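 active = potentiation over 3 SD above the plate norm, cut at about 30% in these data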; also: 0% is about no effect
#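 Primary screen. Calcium kinetics in induced HEK293 T-REx D2 cells: compound pre-addition 180 s, EC20 dopamine, 180 s more.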
# D3 ag = qHTS of D3 Dopamine Receptor Agonist: D3 Dopamine Receptor B-arrestin Agonist Confirmatory Assay. shares compounds with D2 ag-1. DiscoveRx D3 beta-arrestin cells, luminescence, 90 min. Potency, µM (titrated, usually from 76.9 µM), inactives show at the top dose activation, usual class: activators. 4% of 2,300 active;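 also: potency is read from the fitted curve at half-maximal effect; 100% = dopamine control response; nearly all actives have a fitted effect of over 70% in size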
# D2 ag-3 = qHTS of D3 Dopamine Receptor Agonist: D2 Dopamine Receptor B-arrestin Agonist Counterscreen. shares compounds with D2 ag-1. DiscoveRx PathHunter D2 beta-arrestin, luminescence, 90 min; response scale: percent relative to full dopamine signal. Potency, µM (doses to about 76.9 µM), for the others: at the highest dose activation, most hits filed as activators. 5.9% of 2,300 active. AID 720507, 2013; also: potency is read from the fitted curve at half-maximal effect; % of control where 0% means no effect; nearly all actives have a fitted effect of over 70% in size
# Active calls of the source: *; u = inconclusive; x = no result given; ! = not active in a repeat. Unless noted, calls follow the shape of the dose curve; as a rule, active = well fitted curve in the direction sought with a large enough effect; inconclusive = small, poorly fitted or top-dose-only effect, or another doubt; inactive = no such curve, though single readings can be large; an effect the other way counts as inactive or inconclusive.
SMILES,D2 ag-1,Anesthetic bind,D2 ag-2,D2 antag,D2 PAM-1,D2 PAM-2,D3 ag,D2 ag-3
C[C@H](NC(=O)c1ccco1)C(=O)NC1CCCCCC1,2,x,5,2,-3,-6,x,x
O=C(COc1ccc(S(=O)(=O)N2CCCC2)cc1Cl)NCc1ccccn1,0,-10%,-1,-11,-2,-5,x,x
COc1ccc(CN2CCN(c3ccccn3)CC2)cc1OCc1ccccc1,72*,-5%,u,87*,10,-21,-1%,u
CCCCN(CC)CCNC(=O)c1cc2c(-c3ccc(Cl)cc3)nn(C)c2s1,44*!,u,75*,72*,57*,-22,u,25µM*
O=C(CCC(=O)N1CCOCC1)NCCc1ccccc1,2,x,12,22,-13,-9,-4%,26%
O=C(NCCc1ccccc1)c1cc(S(=O)(=O)N2CCCC2)ccc1F,-1,-5%,5,4,2,3,x,x
CC(=O)Nc1ccc(/C=N/NC(=O)CCN2CCN(c3ccccc3)CC2)cc1,79*,2%,9,51*,3,-20,u,27%
CC1=CC2=NC(=O)/C(=C\c3ccc(-c4ccc(Cl)cc4)o3)C(=N)N2O1,5,-9%,x,-7,x,-12,x,x
O=C(Nn1cnnc1)C(c1ccccc1)c1ccccc1,1,0%,-2,20,7,7,x,x
Cc1ccc(CNC(=O)c2ccc(CS(=O)(=O)c3ccccc3C)o2)cc1,-1,u,-3,1,2,11,x,x
C=CCn1c(SCC(=O)c2cccs2)nc2sc(C)c(C)c2c1=O,x,-2%,-1,x,19,x,x,x
Cc1sc2nc(CSCC(=O)Nc3ccc(C(F)(F)F)cc3)[nH]c(=O)c2c1C,1,x,2,-17,0,3,-6%,-2%
Cc1noc(C)c1C(=O)N1CCN(c2ccccc2O)CC1,0,x,-6,-6,-20,-1,7%,-1%
Cc1cc(C)n2nc(-c3cccnc3)nc2n1,-1,-7%,-2,-14,2,4,x,x
CCN(CC)S(=O)(=O)c1ccc(C)c(NC(=O)CSc2ncc(C(F)(F)F)cc2Cl)c1,0,-7%,-6,-3,-13,-3,x,x
CCN1C(=O)CCCc2ccccc21,0,-6%,1,8,-4,6,x,x
CC1CN(C(=O)c2ccc(NS(=O)(=O)c3cccc(Cl)c3)cc2)CC(C)O1 (stereo unspecified),0,-6%,0,-1,1,-4,1%,-3%
